Source: PubChem BioAssay (Tox21)
Inconclusive results are not listed. Calls of active or inactive are those of the source. Unless noted, the call rests on the fitted dose curve; in most records, active means well fitted curve in the direction sought with a large enough effect in the repeat runs; inconclusive means weak or mixed curves; inactive means no such curve, though single readings can be large; an effect the other way counts as inactive or inconclusive.

Legend:
[1] = target: Retinoic acid receptor RXR-alpha (Homo sapiens) (UniProt P19793); experiment: qHTS assay to identify small molecule agonists of the RXR signaling pathway (AID 1159527; calls by dose curve; further: nearly all actives have a fitted effect of over 35% in size)
Retinoic acid receptor RXR-alpha (Homo sapiens), sequence (P19793 whole entry, looked up): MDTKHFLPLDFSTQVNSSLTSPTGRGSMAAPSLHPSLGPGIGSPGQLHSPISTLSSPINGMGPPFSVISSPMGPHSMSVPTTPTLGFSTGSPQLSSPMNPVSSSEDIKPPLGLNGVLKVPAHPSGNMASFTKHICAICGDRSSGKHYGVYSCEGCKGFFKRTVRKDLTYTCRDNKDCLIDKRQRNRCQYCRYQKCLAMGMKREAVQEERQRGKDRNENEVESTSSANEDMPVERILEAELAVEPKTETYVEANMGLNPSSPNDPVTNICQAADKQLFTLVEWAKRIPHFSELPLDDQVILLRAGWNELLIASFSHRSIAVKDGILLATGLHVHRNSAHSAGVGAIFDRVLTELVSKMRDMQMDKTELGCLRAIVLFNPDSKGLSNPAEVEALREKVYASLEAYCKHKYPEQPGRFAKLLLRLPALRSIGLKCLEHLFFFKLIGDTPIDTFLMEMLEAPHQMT
Procedure, shortened: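 Reporter activation is measured as beta-lactamase activity via FRET substrate cleavage (emission 460/530 nm) in HEK 293T cells expressing an RXR-alpha-driven bla construct, following 16 hr compound exposure at 37 C.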

[2] = qHTS assay to identify small molecule agonists of the RXR signaling pathway - cell viability counter screen (AID 1159529); further: nearly all actives have a fitted effect of over 50% in size
Procedure, shortened: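 Tox21 10K compounds were tested for cytotoxicity against GeneBLAzer RXR-alpha HEK 293T cells grown in 2% charcoal-stripped FBS. Exposure lasted 16 hr at 37 C, 5% CO2; viability read by CellTiter-Glo luminescence.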

[3] = qHTS assay to identify small molecule antagonists of the retinoid acid receptor (RAR) signaling pathway - cell viability counter screen (AID 1159551); further: nearly all actives have a fitted effect of over 35% in size
Procedure, shortened: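 C3RL4 RARE-luciferase cells, 1,000/well, incubated overnight, then dosed with compound plus 1 uM retinol (final). After 6 hr at 37 C, viability read by CellTiter-Glo ATP luminescence following 30 min at room temperature.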

[4] = qHTS assay to identify small molecule antagonists of the retinoic acid receptor (RAR) signaling pathway (AID 1159552; further: nearly all actives have a fitted effect of over 50% in size)
Procedure, shortened: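 Overnight-plated C3RL4 reporter cells get compound, then retinol to 1 uM final; plates sit 6 hr at 37 C, 5% CO2. A luciferase reagent is added and light output recorded after 30 min at room temperature.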

[5] = qHTS assay to identify small molecule agonists of the retinoic acid receptor (RAR) signaling pathway (AID 1159553); settings: C3RL4 RARE luciferase reporter, agonist, 6 h; activation: at 73.3 µM (top of the series)
Procedure, shortened: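 C3RL4 RARE-luciferase cells were seeded at 1,000/well and grown overnight at 37 C, then exposed to compounds for 6 hr at 37 C, 5% CO2. Luciferase reagent was added and luminescence was read after 30 min at room temperature.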

[6] = target: Luciferin 4-monooxygenase (Photinus pyralis) (UniProt P08659); experiment: qHTS assay to identify small molecule inhibitors of firefly luciferase (AID 1224835); further: nearly all actives have a fitted effect of over 25% in size
Luciferin 4-monooxygenase (Photinus pyralis), sequence (P08659 whole entry, looked up): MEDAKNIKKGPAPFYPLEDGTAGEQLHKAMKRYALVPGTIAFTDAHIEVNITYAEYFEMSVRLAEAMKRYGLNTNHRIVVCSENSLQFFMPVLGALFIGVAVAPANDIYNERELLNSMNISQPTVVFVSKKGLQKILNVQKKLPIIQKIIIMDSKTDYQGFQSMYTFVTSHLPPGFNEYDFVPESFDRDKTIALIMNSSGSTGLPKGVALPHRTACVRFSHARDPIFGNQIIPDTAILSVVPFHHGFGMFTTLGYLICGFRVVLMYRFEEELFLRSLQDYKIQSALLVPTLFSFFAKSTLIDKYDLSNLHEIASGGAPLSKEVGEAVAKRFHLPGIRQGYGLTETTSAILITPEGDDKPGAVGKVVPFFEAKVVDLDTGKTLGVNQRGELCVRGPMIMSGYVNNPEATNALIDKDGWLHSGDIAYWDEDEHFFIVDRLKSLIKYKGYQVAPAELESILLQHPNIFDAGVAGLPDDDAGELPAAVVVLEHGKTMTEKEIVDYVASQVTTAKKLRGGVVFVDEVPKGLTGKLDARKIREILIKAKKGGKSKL
Procedure, shortened: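 Quantitative HTS format; KM concentrations of both substrates. Purified P. pyralis FLuc activity quantified from luminescence images.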

[7] = qHTS assay to identify small molecule agonists of the constitutive androstane receptor (CAR) signaling pathway - cell viability counter screen (AID 1224836); further: nearly all actives have a fitted effect of over 45% in size
Procedure, shortened: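 Fluorescence from CellTiter-Fluor indicates live cells after 23 h exposure. The human hepatoma line expresses hCAR and a CYP2B6-2.2kb reporter. Incubation medium contains 0.75 uM PK11195 (final).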

[8] = qHTS assay to identify small molecule antagonists of the constitutive androstane receptor (CAR) signaling pathway - cell viability counter screen (AID 1224837); further: nearly all actives have a fitted effect of over 45% in size
Procedure, shortened: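 HepG2 cells stably carrying hCAR and CYP2B6-2.2kb reporter, stimulated with 50 nM CITCO and compounds at 15 concentrations for 23 h at 37 C. Viability measured by CellTiter-Fluor fluorescence.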

[9] = qHTS assay to identify small molecule antagonists of the estrogen related receptor signaling pathway with the pleiotropic PPARgamma coactivator (PGC) from Tox21 10K library - cell viability counter screen (AID 1224840; active means well fitted cell-killing curve with a large enough effect in the repeat runs, not every such curve was filed as active; further: nearly all actives have a fitted effect of over 40% in size)
Procedure, shortened: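 PGC/ERR cells (2,000/well) plated 6 h, then compound-treated for 17.5 h at 37 C. Viability measured by CellTiter-Fluor fluorescence after 30 min at 37 C, multiplexed with the pathway assay.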

[10] = qHTS assay to identify small molecule agonists of the hypoxia (HIF-1) signaling pathway - cell viability counter screen (AID 1224844; calls by dose curve; further: nearly all actives have a fitted effect of over 50% in size)
Procedure, shortened: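 HRE-bla ME-180 cells, 2,000/well in 0.5% dialyzed FBS medium, treated 17 h at 37C with compounds. Viability read in the same wells as the bla reporter, by CellTiter-Glo luminescence after 30 min at room temperature.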

[11] = qHTS assay to identify small molecule agonists of H2AX (AID 1224845; active means well fitted activation curve with a large enough effect in the signal ratio in the repeat runs, not every such curve was filed as active; the % refers to the signal ratio)
Procedure, shortened: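 Wild-type CHO-K1 cells plated overnight, then exposed 3 hr at 37C to compounds at 15 concentrations (0.76% DMSO). Lysed, then HTRF anti-pH2AX(S139)-cryptate/anti-H2AX-d2 detection after 24 hr at room temperature; emissions 665 and 620 nm.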

[12] = qHTS assay to identify small molecule agonists of the hypoxia (HIF-1) signaling pathway (AID 1224846; active means well fitted activation curve with a large enough effect in the signal ratio in the repeat runs, not every such curve was filed as active; the % refers to the signal ratio)
Procedure, shortened: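 HRE-bla ME-180 beta-lactamase reporter cells in medium with 0.5% dialyzed FBS, pre-incubated 5 h then exposed to compounds 17 h at 37C, 5% CO2; reporter induction read with CCF4-AM FRET substrate.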

[13] = qHTS assay to identify small molecule agonists of H2AX - cell viability counter screen (AID 1224847; calls by dose curve; further: top concentration of the series differs between compounds; nearly all actives have a fitted effect of over 30% in size)
Procedure, shortened: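 Viability of CHO-K1 (wild type) cells after 3 hr compound exposure was measured by CellTiter-Glo luminescence.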

[14] = target: Thyrotropin receptor (Homo sapiens) (UniProt P16473); experiment: qHTS assay to identify small molecule agonists of the thyroid stimulating hormone receptor (TSHR) signaling pathway (AID 1224843; calls by dose curve; further: nearly all actives have a fitted effect of over 45% in size)
Thyrotropin receptor (Homo sapiens), sequence (P16473 whole entry, looked up): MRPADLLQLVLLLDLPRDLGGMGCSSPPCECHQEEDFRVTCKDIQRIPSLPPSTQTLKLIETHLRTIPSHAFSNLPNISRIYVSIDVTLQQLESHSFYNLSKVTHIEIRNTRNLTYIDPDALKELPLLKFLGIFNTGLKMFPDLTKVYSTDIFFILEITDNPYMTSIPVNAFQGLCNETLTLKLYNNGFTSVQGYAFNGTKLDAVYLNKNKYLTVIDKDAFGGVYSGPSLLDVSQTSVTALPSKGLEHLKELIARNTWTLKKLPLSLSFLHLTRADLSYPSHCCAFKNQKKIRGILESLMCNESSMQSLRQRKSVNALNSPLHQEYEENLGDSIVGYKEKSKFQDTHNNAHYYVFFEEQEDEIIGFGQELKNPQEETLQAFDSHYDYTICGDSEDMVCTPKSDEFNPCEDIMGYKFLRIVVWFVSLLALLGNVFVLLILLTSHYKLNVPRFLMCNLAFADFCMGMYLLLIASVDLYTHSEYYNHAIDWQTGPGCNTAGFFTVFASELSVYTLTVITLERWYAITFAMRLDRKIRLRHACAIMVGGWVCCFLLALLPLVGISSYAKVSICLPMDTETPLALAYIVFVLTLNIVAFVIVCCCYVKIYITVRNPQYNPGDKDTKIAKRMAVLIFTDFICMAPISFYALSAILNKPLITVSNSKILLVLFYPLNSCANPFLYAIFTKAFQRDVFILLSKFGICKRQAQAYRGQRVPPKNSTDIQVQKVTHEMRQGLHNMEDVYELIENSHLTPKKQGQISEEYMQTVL
Procedure, shortened: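 TSHR-expressing HEK293 cells (800 per well) were exposed to compounds for 30 min at room temperature. cAMP was then detected by HTRF competition with cAMP-d2 and anti-cAMP cryptate, read after 1 h at room temperature. Fifteen concentrations, triplicate.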

[15] = target: Nuclear receptor subfamily 1 group I member 3 (Homo sapiens) (UniProt Q14994); experiment: qHTS assay to identify small molecule antagonists of the constitutive androstane receptor (CAR) signaling pathway (AID 1224838); further: nearly all actives have a fitted effect of over 40% in size
Nuclear receptor subfamily 1 group I member 3 (Homo sapiens), sequence (Q14994 whole entry, looked up): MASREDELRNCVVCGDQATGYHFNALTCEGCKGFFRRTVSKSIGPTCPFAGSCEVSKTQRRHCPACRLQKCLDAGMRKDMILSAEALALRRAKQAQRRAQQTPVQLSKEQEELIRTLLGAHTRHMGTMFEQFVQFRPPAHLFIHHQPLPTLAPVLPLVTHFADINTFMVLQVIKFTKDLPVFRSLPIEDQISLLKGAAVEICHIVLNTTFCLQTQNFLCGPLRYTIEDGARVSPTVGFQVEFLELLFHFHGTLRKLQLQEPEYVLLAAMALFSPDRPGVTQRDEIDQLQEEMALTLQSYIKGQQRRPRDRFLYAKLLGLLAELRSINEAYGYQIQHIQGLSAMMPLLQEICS
Procedure, shortened: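 HepG2 cells stably carrying hCAR and a CYP2B6-2.2kb luciferase reporter, seeded 4 hrs before compound (15 concentrations). Stimulated with 50 nM CITCO for 24 hr at 37 C. ONE-Glo luminescence read after 30 min at room temperature.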

[16] = target: Nuclear receptor subfamily 1 group I member 3 (Homo sapiens) (UniProt Q14994); experiment: qHTS assay to identify small molecule agonists of the constitutive androstane receptor (CAR) signaling pathway (AID 1224839); further: nearly all actives have a fitted effect of over 15% in size
Procedure, shortened: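 Stable hCAR/CYP2B6-2.2kb HepG2 line in DMEM with 10% FBS; compounds (15 concentrations) and 0.75 uM PK11195 final, 24 h at 37 C/5% CO2, then ONE-Glo luminescence after 30 min.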

[17] = qHTS assay to identify small molecule antagonists of the estrogen related receptor (ERR) signaling pathway from Tox21 library - cell viability counter screen (AID 1224834); further: nearly all actives have a fitted effect of over 30% in size
Procedure, shortened: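 ERR reporter cells, 2,000 per well, rested 6 h, then exposed to compound in DMSO for 17.5 hours at 37 C. Viability read as fluorescence after 30 min with CellTiter-Fluor.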

[18] = qHTS assay to identify small molecule antagonists of the estrogen related receptor signaling pathway with the pleiotropic PPARgamma coactivator (PGC) from Tox21 10K library (AID 1224841; call rule not given here; further: actives are mostly falling curves and most rising ones were filed inactive; nearly all actives have a fitted effect of over 50% in size)
Procedure, shortened: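 PGC/ERR cell line, 2,000 cells/well, pre-incubated 6 hours at 37 C, then exposed to compounds for 18 hours at 37 C; luciferase read with One-Glo luminescence after 30 min at room temperature.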

[19] = qHTS assay to identify small molecule agonists of the estrogen related receptor signaling pathway with the pleiotropic PPARgamma coactivator (PGC) from Tox21 10K library (AID 1224842); further: nearly all actives have a fitted effect of over 15% in size
Procedure, shortened: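 PGC/ERR reporter cells (NTP line) were seeded 2,000 per well, rested 6 h at 37 C/5% CO2, then pin-dosed with compounds in DMSO for 18 h at 37 C; luciferase read by One-Glo luminescence after 30 min at room temperature.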

[20] = qHTS assay to identify small molecule antagonists of the estrogen related receptor (ERR) signaling pathway from Tox21 library (AID 1224848); further: nearly all actives have a fitted effect of over 50% in size
Procedure, shortened: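 Cells: ERR line, 2,000/well; 6 h preincubation 37 C/5% CO2. Cpd in DMSO via pin tool; 18 h, 37 C. ONE-Glo, 30 min RT, luminescence.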
On the % scale 0 is the no-effect control and ±100 the full control effect.

CCC(C)N (stereo unspecified)
inactive: Potency [1] | outcome [2] | outcome [3] | Potency [4] | Potency [5] | Potency [6] | outcome [7] | Potency [8] | outcome [9] | outcome [10] | outcome [11] | outcome [12] | Potency [13]

COc1cc2c3cc1Oc1cc(ccc1O)C[C@@H]1c4c(cc(OC)c(O)c4Oc4ccc(cc4)C[C@@H]3N(C)CC2)CC[N+]1(C)C
inactive: Potency [1] | outcome [2] | outcome [3] | Potency [4] | Potency [5] | Potency [6] | outcome [7] | Potency [8] | outcome [9] | outcome [14] | outcome [10] | outcome [11] | outcome [12] | Potency [13]

CCC(=O)c1ccc(O)cc1
inactive: Potency [1] | outcome [2] | outcome [3] | Potency [4] | Potency [5] | outcome [7] | Potency [8] | Potency [15] | Potency [16] | outcome [9] | outcome [10] | outcome [11] | outcome [12] | Potency [13]

CCOC(=O)CCCCCCCCC(=O)OCC
inactive: Potency [1] | outcome [2] | outcome [3] | Potency [4] | Potency [5] | Potency [6] | outcome [7] | Potency [8] | Potency [15] | Potency [16] | outcome [9] | outcome [10] | outcome [12] | Potency [13]

C=CCCCCCCCCCCC
inactive: activation [1] 6.32% [at 6.98 µM] | activity change, negative = cytotoxicity [2] 0.762% [at 6.97 µM] | activity change, negative = cytotoxicity [3] 5.5% [at 8.39 µM] | activity, negative = inhibition [4] 18.9% [at 8.39 µM] | activation [5] 0.0107% [at 8.36 µM] | activity change, negative = inhibition [6] 6.44% [at 10.5 µM] | activity change, negative = cytotoxicity [8] 6.96% [at 8.39 µM] | viability change, negative = cytotoxic [9] 1.26% [at 8.39 µM] | activation [14] -0.0254% [at 8.39 µM] | activity change, negative = cytotoxicity [10] 2.72% [at 6.97 µM] | activation (H2AX phosphorylation) [11] -0.58% [at 14 µM] | activation [12] -0.397% [at 7.01 µM] | activity change, negative = cytotoxicity [13] 3.67% [at 14 µM]

O=C(/C=C/c1ccccc1)NCCO
inactive: Potency [1] | outcome [2] | outcome [3] | Potency [4] | Potency [5] | outcome [7] | Potency [8] | Potency [15] | Potency [16] | outcome [9] | outcome [14] | outcome [11] | outcome [12] | Potency [13]

O=CN1CCOCC1
inactive: Potency [1] | outcome [2] | outcome [3] | Potency [4] | Potency [5] | Potency [17] | Potency [8] | outcome [9] | Potency [18] | outcome [19] | outcome [14] | outcome [10] | outcome [11] | outcome [12] | Potency [13] | Potency [20]

COCC(=O)Nc1c(I)c(C(=O)NCC(O)CO)c(I)c(C(=O)N(C)CC(O)CO)c1I (stereo unspecified)
inactive: Potency [1] | outcome [2] | outcome [3] | Potency [4] | Potency [5] | Potency [6] | outcome [7] | Potency [8] | outcome [9] | outcome [14] | outcome [10] | outcome [11] | Potency [13]

O=S(=O)(O)SSS(=O)(=O)O
inactive: Potency [1] | outcome [2] | outcome [3] | Potency [4] | Potency [5] | outcome [7] | Potency [8] | Potency [15] | Potency [16] | outcome [9] | outcome [14] | outcome [10] | outcome [11] | outcome [12] | Potency [13]
